Experimental data: PubChem BioAssay (NCI)
Compounds without any hit were thinned out: in the full panel of roughly 79,000, 15% have a hit. Unmarked numbers belong to inactive results. The source made the active and inactive calls. Cut-off read from the data, not from the text of the source: active = growth inhibition above about 70%; inactive = the rest.

Assays:
[1] = NCI Yeast Anticancer Drug Screen. Data for the rad50 strain (AID 155);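 note: 0% = growth of vehicle-only cultures of the same strain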; settings: S. cerevisiae rad50 strain growth inhibition, active compounds read high
Procedure, shortened: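 Vehicle-treated cultures provide the reference for the growth inhibition reported for compound-exposed, repair-deficient yeast.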

[2] = NCI Yeast Anticancer Drug Screen. Data for the mec2-1 strain (AID 157); settings: S. cerevisiae mec2-1 strain, active compounds read high
Procedure, shortened: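 Mutant yeast (mec2-1) grown with compound; growth inhibition relative to vehicle control reported.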

[3] = NCI Yeast Anticancer Drug Screen. Data for the sgs1 mgt1 strain (AID 161);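 note: 0% = growth of cultures given vehicle only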; settings: S. cerevisiae sgs1 mgt1 strain, active compounds read high
Procedure, shortened: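 Yeast cells carrying a defined DNA-repair defect were exposed to test compounds. Growth inhibition was measured relative to vehicle-treated controls.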

[4] = NCI Yeast Anticancer Drug Screen. Data for the cln2 rad14 strain (AID 165);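 note: 0% = growth equal to vehicle treated cultures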; settings: S. cerevisiae cln2 rad14 strain, active compounds read high
Procedure, shortened: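 Readout is yeast growth inhibition versus vehicle-treated controls, using a strain with cln2 and rad14 alterations exposed to compound.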

[5] = NCI Yeast Anticancer Drug Screen. Data for the bub3 strain (AID 167); settings: S. cerevisiae bub3 mutant strain, active compounds read high
Procedure, shortened: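 Mutant yeast screening strain plus compound; vehicle-treated cultures serve as the 0% inhibition reference.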

[6] = NCI Yeast Anticancer Drug Screen. Data for the mlh1 rad18 strain (AID 175); settings: S. cerevisiae mlh1 rad18 strain growth inhibition, active compounds read high
Procedure, shortened: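 Genetically defined yeast (DNA repair-deficient) exposed to compounds; growth inhibition determined relative to vehicle.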

[7] = at 5.0 µM (retest, dose inferred, filed as 0.5)
[8] = at 50.0 µM (retest, dose inferred, filed as 5.0)

Compound	growth inhibition [1, 7]	growth inhibition [1, 8]	growth inhibition ([1]; at 50.0 µM)	growth inhibition [2, 7]	growth inhibition [2, 8]	growth inhibition ([2]; at 50.0 µM)	growth inhibition [3, 7]	growth inhibition [3, 8]	growth inhibition ([3]; at 50.0 µM)	growth inhibition [4, 7]	growth inhibition [4, 8]	growth inhibition ([4]; at 50.0 µM)	growth inhibition [5, 7]	growth inhibition [5, 8]	growth inhibition ([5]; at 50.0 µM)	growth inhibition [6, 7]	growth inhibition [6, 8]	growth inhibition ([6]; at 50.0 µM)
NCCCSc1ccc(Br)cc1	-10%	13%	9.6%	-4%	-5%	34.3%	-4%	47%	20.1%	0%	17%	35.1%	-22%	-21%	8.3%	-4%	13%	8.5%
CCOC(C)c1ccccc1 (configuration not stated)	39%	90% (active)	-37%	42%	99% (active)	-5.85%	16%	62%	30.8%	10%	59%	-16.9%	19%	99% (active)	-0.8%	64%	99% (active)	-0.2%
CC(C)CC(CC(C)C)OP(=O)(O)OC(CC(C)C)CC(C)C	7%	76% (active)	80.1% (active)	11%	72% (active)	82.5% (active)	9%	71% (active)	77.2% (active)	13%	78% (active)	85% (active)	9%	78% (active)	70.5% (active)	9%	82% (active)	79.3% (active)
Cc1c(NC(=O)C(=O)N=NC(=O)c2ccncc2)c(O)c2ccccc2c1O	-15%	91% (active)	91% (active)	-31%	90% (active)	93.5% (active)	-5%	69%	91.9% (active)	-24%	82% (active)	90.4% (active)	1%	96% (active)	91% (active)	-6%	93% (active)	91.3% (active)
COC(=O)c1ccccc1C#Cc1ccccc1C(=O)OC	-1%	-1%	66.8%	-2%	2%	54.3%	-2%	1%	89% (active)	-2%	-7%	12.9%	3%	4%	83.5% (active)	-3%	-5%	50%
COc1cc(OC)cc(C2OC3=C(Nc4ccc([N+](=O)[O-])cc4N3)C2=O)c1 (configuration not stated)	2%	60%	86.8% (active)	10%	40%	59.8%	30%	50%	81.1% (active)	11%	29%	57%	24%	16%	51.2%	-4%	49%	82.4% (active)
CC1=NC(C)=C(/C(C)=N/NC(=O)c2ccccc2O)C(C)/C1=C(/C)NNC(=O)c1ccccc1O (configuration not stated)	16%	16%	74.7% (active)	12%	12%	75% (active)	-1%	-1%	81.1% (active)	-2%	-2%	62%	-3%	-3%	82.8% (active)	2%	2%	80% (active)
CN(C)CCC(=O)C(=Cc1cc(Cl)cc(Cl)c1)C(=O)CCN(C)C	2%	98% (active)	96.3% (active)	-19%	99% (active)	99% (active)	12%	99% (active)	85.2% (active)	0%	98% (active)	40.6%	-8%	98% (active)	97.8% (active)	-4%	97% (active)	97.5% (active)
CCOC(=O)/C(=C/c1ccc2ccccc2c1)P(=O)(OCC)OCC	-17%	-15%	76.6% (active)	6%	-13%	69.2%	-6%	-5%	66.8%	10%	19%	71.1% (active)	16%	9%	75.5% (active)	-18%	-7%	58%
Cc1cc(N)c2c(c1O)C(=O)c1ccccc1C2=O	-2%	47%	7.5%	-1%	26%	7.35%	-5%	39%	-0.6%	0%	21%	25.1%	-5%	42%	20.8%	-3%	47%	18.2%
Cc1cc2nc(CS)[nH]c2cc1C	-13%	41%	66.3%	4%	44%	51.9%	15%	70% (active)	70.8% (active)	31%	51%	43.2%	26%	85% (active)	55.9%	-13%	61%	44.2%
CN(C)c1ccc(N=Nc2cccc3ccccc23)cc1	8%	75% (active)	34%	3%	89% (active)	0.15%	10%	85% (active)	4.3%	1%	51%	50.2%	-5%	88% (active)	-5.65%	-6%	42%	12.5%
CC1=C(/C=C/C(C)=N/NC(N)=S)C(C)(C)CCC1	24%	87% (active)	84.5% (active)	5%	88% (active)	80.5% (active)	22%	88% (active)	65.8%	15%	85% (active)	76.9% (active)	16%	86% (active)	80.1% (active)	6%	89% (active)	85% (active)
O=C([O-])c1ccc([I+]c2ccccc2)cc1	9%	65%	57%	8%	72% (active)	41.8%	18%	67%	48.1%	1%	47%	65.7%	12%	79% (active)	47%	10%	80% (active)	80.9% (active)
O=C1OC(=O)C2C3CCC(C3=C3CCCCC3)C12 (configuration not stated)	-2%	93% (active)	35%	7%	95% (active)	28.2%	-1%	58%	40%	5%	96% (active)	-8.55%	5%	95% (active)	10.8%	-1%	93% (active)	36.8%
CC(=O)OCC(=O)[C@@]1(O)[C@H](C)C[C@H]2[C@@H]3C=C(C)C4=Cc5c(cnn5-c5ccccc5)C[C@]4(C)[C@@]3(F)[C@@H](O)C[C@@]21C	0%	81% (active)	82.4% (active)	0%	36%	69.5%	35%	91% (active)	83.2% (active)	19%	88% (active)	73.4% (active)	-1%	79% (active)	24.1%	46%	87% (active)	87.7% (active)
CC(=O)/C=C1\C(=O)Nc2ccccc21	20%	97% (active)	85.1% (active)	10%	100% (active)	91.6% (active)	16%	92% (active)	91.7% (active)	26%	95% (active)	32.9%	12%	99% (active)	87.7% (active)	14%	99% (active)	78.7% (active)
CC1OC2CC(=O)OC2C2=C1C(=O)c1c(O)cccc1C2=O (configuration not stated)	99% (active)	99% (active)	91.8% (active)	100% (active)	99% (active)	93% (active)	99% (active)	99% (active)	92.6% (active)	99% (active)	99% (active)	91.4% (active)	99% (active)	99% (active)	91.4% (active)	99% (active)	99% (active)	91.7% (active)
O=C1c2cc3c(cc2CC1Br)CCC3 (configuration not stated)	99% (active)	99% (active)	79.5% (active)	99% (active)	100% (active)	87% (active)	99% (active)	99% (active)	88.3% (active)	98% (active)	99% (active)	90.2% (active)	99% (active)	99% (active)	89.5% (active)	99% (active)	99% (active)	92.4% (active)
